Data reported in PubChem BioAssay AID1159580 (chemical genetic matrix, 2015).
Where “and” joins values, the source holds several entries; their conditions need not be identical. Equal values may be shown once. The whole screen tested about 5,500 compounds, of which about 2,000 (36%) were called active. Another 18% or so got no clear call; they are omitted. Cut-off read from the data, not from the text of the source: active = normalized growth mostly below about 0.91 (no sharp cut-off); inconclusive = no clear call, values can overlap the other calls; inactive = mostly above about 0.92. Some of the results follow.

Assay: chemical genetic growth profiling, strain panel (AID 1159580);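 note: tested at 20 µM; growth read once vehicle control cultures reached saturation at 30 °C; 1 = growth at the plate median or of vehicle wells; lower values mean less growth of the strain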
Settings: S. cerevisiae deletion strains, growth OD

Measured: normalized growth

NC(Cc1ccc(F)cc1)C(=O)O (configuration not stated)
inactive: locus YAL013W, strain DEP1, active compounds read low 1.01 | locus YAL021C, strain ccr4, active compounds read low 0.987 | locus YAL026C, strain drs2, active compounds read low 1.03 | locus YAL030W, strain snc1, active compounds read low 1.01 | locus YBL061C, strain skt5, active compounds read low 1.03 | locus YBR009C, strain hhf1, active compounds read low 1.03 | locus YBR021W, strain FUR4, active compounds read low 0.99 | locus YBR023C, strain chs3, active compounds read low 1.01 | locus YBR171W, strain sec66, active compounds read low 1.03 | locus YBR229C, strain ROT2, active compounds read low 1.01 | locus YBR231C, strain swc5, active compounds read low 1.02 | locus YCL011C, strain gbp2, active compounds read low 1.02 | locus YCL016C, strain dcc1, active compounds read low 1.01 | locus YCL029C, strain bik1, active compounds read low 1.03 | locus YCL061C, strain MRC1, active compounds read low 1.01 | locus YCL069W, strain vba3, active compounds read low 1.01 | locus YCR088W, strain abp1, active compounds read low 1.02 | locus YDL005C, strain med2, active compounds read low 1.01 | locus YDL035C, strain GPR1, active compounds read low 1.01 | locus YDL040C, strain nat1, active compounds read low 1 | locus YDL074C, strain BRE1, active compounds read low 1.01 | locus YDL101C, strain DUN1, active compounds read low 1.01 | locus YDL134C, strain PPH21, active compounds read low 1.01 | locus YDL185W, strain tfp1, active compounds read low 1.03 | locus YDL192W, strain arf1, active compounds read low 1.02 | locus YDR001C, strain nth1, active compounds read low 1.01 | locus YDR069C, strain doa4, active compounds read low 1.02 | locus YDR101C, strain arx1, active compounds read low 1.04 | locus YDR137W, strain rgp1, active compounds read low 0.994 | locus YDR150W, strain NUM1, active compounds read low 0.997 | locus YDR159W, strain sac3, active compounds read low 1.02 | locus YDR162C, strain NBP2, active compounds read low 1.02 | locus YDR195W, strain ref2 1.04 | locus YDR297W, strain sur2, active compounds read low 1.02 | locus YDR318W, strain mcm21, active compounds read low 1.02 | locus YDR334W, strain swr1, active compounds read low 1.02 | locus YDR335W, strain msn5, active compounds read low 1.02 | locus YDR388W, active compounds read low 1.03 | locus YDR392W, strain spt3, active compounds read low 0.923 | locus YDR502C, strain sam2, active compounds read low 1.02 | locus YEL003W, strain gim4, active compounds read low 1.02 | locus YEL037C, strain rad23, active compounds read low 1.01 | locus YEL061C, strain CIN8 (second series), active compounds read low 1.02 | locus YEL061C, strain CIN8, active compounds read low 1 | locus YER015W, strain faa2, active compounds read low 1.02 | locus YER016W, strain bim1, active compounds read low 1.02 | locus YER110C, active compounds read low 1.04 | locus YER111C, strain swi4, active compounds read low 1.03 | locus YER155C, strain BEM2 (second series), active compounds read low 1.04 | locus YER155C, strain BEM2, active compounds read low 1 | locus YER167W, strain BCK2, active compounds read low 1 | locus YFR010W, strain ubp6, active compounds read low 1.01 | locus YGL078C, strain dbp3, active compounds read low 1.02 | locus YGL086W, strain mad1, active compounds read low 1 | locus YGL167C, strain pmr1, active compounds read low 1.02 | locus YGL173C, strain kem1, active compounds read low 1.02 | locus YGL227W, strain vid30, active compounds read low 1.02 | locus YGL240W, strain doc1, active compounds read low 1.03 | locus YGL248W, strain PDE1, active compounds read low 1.02 | locus YGL253W, strain hxk2, active compounds read low 1.04 | locus YGR135W, strain pre9, active compounds read low 1.02 | locus YGR229C, strain SMI1, active compounds read low 0.992 | locus YGR252W, strain gcn5, active compounds read low 1.06 | locus YHR013C, strain ard1, active compounds read low 1.01 | locus YHR027C, strain rpn1, active compounds read low 1.01 | locus YHR030C, strain SLT2, active compounds read low 1.01 and 1.02 | locus YHR079C, strain IRE1 (second series), active compounds read low 1.03 | locus YHR079C, strain IRE1, active compounds read low 1.02 | locus YHR094C, strain hxt1, active compounds read low 1.02 | locus YHR129C, strain ARP1, active compounds read low 1.01 | locus YHR142W, strain chs7, active compounds read low 0.996 | locus YHR200W, strain rpn10, active compounds read low 1.02 | locus YIL066C, strain RNR3, active compounds read low 1.01 | locus YIL073C, strain SPO22, active compounds read low 1.09 | locus YIL125W, strain kgd1, active compounds read low 1.02 | locus YIR030C, strain dcg1, active compounds read low 1.02 | locus YJL092W, strain hpr5, active compounds read low 1.02 | locus YJL095W, strain BCK1 (second series), active compounds read low 1.01 | locus YJL095W, strain BCK1, active compounds read low 1.02 and 1.03 | locus YJL115W, strain asf1, active compounds read low 1.01 | locus YJL129C, strain trk1, active compounds read low 1.01 | locus YJL134W, strain LCB3, active compounds read low 1 | locus YJL154C, strain vps35, active compounds read low 1.01 | locus YJL164C, strain tpk1, active compounds read low 0.966 | locus YJL166W, strain qcr8, active compounds read low 1 | locus YJL168C, strain set2, active compounds read low 1.01 | locus YJL187C, strain SWE1 (second series), active compounds read low 1.03 | locus YJL187C, strain SWE1, active compounds read low 1.02 | locus YJR043C, strain POL32, active compounds read low 1 | locus YJR066W, strain TOR1, active compounds read low 1 | locus YJR075W, strain HOC1, active compounds read low 1.01 | locus YKL009W, strain mrt4, active compounds read low 1 | locus YKL068W, active compounds read low 1.01 | locus YKL085W, strain MDH1 (second series), active compounds read low 1.02 | locus YKL085W, strain MDH1, active compounds read low 1.02 | locus YKL160W, strain elf1, active compounds read low 0.99 | locus YKR001C, strain vps1, active compounds read low 1.01 | locus YKR026C, strain gcn3, active compounds read low 1.03 | locus YKR091W, strain srl3, active compounds read low 1.02 | locus YLL001W, strain dnm1, active compounds read low 1 | locus YLL026W, active compounds read low 1.01 | locus YLL041C, strain sdh2, active compounds read low 1.01 | locus YLR027C, strain aat2, active compounds read low 1.01 | locus YLR039C, strain RIC1, active compounds read low 1.04 | locus YLR058C, strain SHM2, active compounds read low 1.02 | locus YLR102C, strain apc9, active compounds read low 1.03 | locus YLR113W, strain HOG1, active compounds read low 1.03 | locus YLR221C, strain rsa3, active compounds read low 0.993 | locus YLR258W, strain gsy2, active compounds read low 1.02 | locus YLR262C, strain YPT6 (second series), active compounds read low 0.997 | locus YLR262C, strain YPT6, active compounds read low 1.06 | locus YLR268W, strain sec22, active compounds read low 1.03 | locus YLR320W, strain mms22, active compounds read low 1.02 | locus YLR330W, strain CHS5, active compounds read low 1.01 | locus YLR342W, strain FKS1 (second series), active compounds read low 0.979 | locus YLR342W, strain FKS1, active compounds read low 1.02 | locus YLR357W, strain rsc2, active compounds read low 1.01 | locus YLR370C, strain arc18, active compounds read low 1.02 | locus YLR371W, strain rom2, active compounds read low 1.02 | locus YLR384C, strain iki3, active compounds read low 1.02 | locus YLR418C, strain cdc73, active compounds read low 1.02 | locus YML016C, strain PPZ1, active compounds read low 1 | locus YML032C, strain rad52, active compounds read low 1.03 | locus YML120C, strain ndi1, active compounds read low 1.01 | locus YML124C, strain tub3, active compounds read low 1.02 | locus YMR058W, strain fet3, active compounds read low 1.02 | locus YMR078C, strain ctf18, active compounds read low 1.04 | locus YMR125W, strain sto1, active compounds read low 1.04 | locus YMR129W, active compounds read low 1.01 | locus YMR205C, strain PFK2, active compounds read low 1.02 | locus YMR223W, strain ubp8, active compounds read low 1.02 | locus YMR231W, strain pep5, active compounds read low 1.02 | locus YMR263W, strain SAP30, active compounds read low 1.01 | locus YMR307W, strain GAS1, active compounds read low 1.05 | locus YNL067W, strain RPL9B, active compounds read low 1.03 | locus YNL071W, strain lat1, active compounds read low 1 | locus YNL128W, strain TEP1, active compounds read low 1.04 | locus YNL183C, strain NPR1, active compounds read low 0.969 | locus YNL209W, strain ssb2, active compounds read low 1.02 | locus YNL233W, strain BNI4, active compounds read low 1.02 | locus YNL248C, strain rpa49, active compounds read low 0.982 | locus YNL250W, strain rad50, active compounds read low 1.02 | locus YNL271C, strain bni1, active compounds read low 1.04 | locus YNL298W, strain CLA4, active compounds read low 1.02 | locus YNL307C, strain MCK1, active compounds read low 1.03 | locus YNL322C, strain KRE1 (second series), active compounds read low 1.01 | locus YNR049C, strain mso1, active compounds read low 1.04 | locus YNR052C, strain pop2, active compounds read low 1.02 | locus YOL012C, strain htz1 1.76 | locus YOL147C, strain pex11, active compounds read low 1.03 | locus YOR001W, strain rrp6, active compounds read low 1.01 | locus YOR061W, strain CKA2, active compounds read low 1.02 | locus YOR069W, strain VPS5, active compounds read low 1 | locus YOR070C, strain gyp1, active compounds read low 1.01 | locus YOR080W, strain dia2, active compounds read low 1.02 | locus YOR083W, strain WHI5, active compounds read low 0.985 | locus YOR106W, strain vam3, active compounds read low 0.992 | locus YOR136W, strain idh2, active compounds read low 1.05 | locus YOR144C, strain elg1, active compounds read low 1.02 | locus YOR184W, strain ser1, active compounds read low 1.04 | locus YOR231W, strain MKK1, active compounds read low 1.05 | locus YOR265W, strain rbl2, active compounds read low 1.01 | locus YOR270C, strain vph1, active compounds read low 1.02 | locus YOR290C, strain snf2, active compounds read low 0.998 | locus YOR316C, strain cot1, active compounds read low 1.02 | locus YPL051W, strain arl3, active compounds read low 0.998 | locus YPL055C, strain LGE1, active compounds read low 1.02 | locus YPL078C, strain atp4, active compounds read low 0.988 | locus YPL106C, strain sse1, active compounds read low 1.02 | locus YPL240C, strain hsp82, active compounds read low 1.03 | locus YPL241C, strain CIN2, active compounds read low 1 | locus YPL256C, strain CLN2, active compounds read low 1.02 | locus YPR119W, strain clb2, active compounds read low 1.02 | locus YPR141C, strain kar3, active compounds read low 1.03 | locus YPR163C, strain tif3, active compounds read low 1.04 | locus YPR167C, strain met16, active compounds read low 1.03 | strain wtn01, active compounds read low 1.03
